Measurements from PubChem BioAssay (NCI).
Compounds without any hit were thinned out: in the full panel of roughly 83,000, 20% have a hit.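 Single-dose data. Exposure time 48 hours. Values below 10 considered active.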 Active and inactive are the calls of the source.

What follows are compounds tested on SK-MEL-2 melanoma (assay: NCI-60 one-dose screen, 48 h (100 = growth as untreated, 0 = no growth, -100 = all killed)). Conditions: 10 µM unless noted.
With CCN(CC)CCCC(C)Nc1cc(-c2cccc(OC(F)(F)F)c2)nc2ccc(N3CCCC3)cc12 (configuration not stated) the growth was -71.2% (active).
With Nc1nnc2cc(Cl)ccc2n1 the growth was -25.9% (active).
OC1(c2ccc(Cl)c(C(F)(F)F)c2)CCN(CCCC(c2ccc(F)cc2)c2ccc(F)cc2)CC1 was tested, and the growth was -77.2% (active).
In the case of Clc1ccc(N2N=C(c3cccc(Nc4ccncc4)c3)CC2c2ccccc2)cc1 (configuration not stated), the growth is reported as 107% (inactive).
In the case of CC1=NNC(=O)C1CCC(=O)N/N=C(\C)c1ccc2ccccc2c1 (configuration not stated), the growth is reported as 102% (inactive).
COc1c(Cl)cc(Cl)c2ccc(C=C3C(=O)N(C)C(=O)N(C)C3=O)nc12 was tested, and the growth was 107% (inactive).
For Cn1c(COC(=O)NCCN2CCOCC2)nc2c(N3CCOCC3)nc(-c3ccccc3)nc21, the growth was -59.8% (active).
With COc1ccc(C(O)c2cc3c(N)c(C(=O)Nc4ccc(Br)cc4)sc3nc2C)cc1 (configuration not stated) the growth was 33.7% (inactive).
With O=c1[nH]c2c(s1)CCCC2CN1CCCCC1 (configuration not stated) the growth was 97.2% (inactive).

Each compound was assayed on EKVX NSCLC in the same assay as above. Conditions: 10 µM unless noted.
In the case of O=C(Nc1ccc(Cl)cc1)Nc1ccc(Cl)c(Cl)c1, the growth is reported as 18.8% (inactive).
In the case of CC(C)Cc1ccc(C(C)C(=O)NCc2ccc(Cn3c(=O)sn(-c4ccc(Cl)cc4)c3=O)cc2)cc1 (configuration not stated), the growth is reported as 82.6% (inactive).
For COc1ccc(/C=N/NC(=O)c2cccc3cc[nH]c23)cc1O, the growth was 32.1% (inactive).
In the case of COc1cc(NCC(O)CN(CC(C)C)C2CCCC2)c2ncccc2c1 (configuration not stated), the growth is reported as 83.2% (inactive).
For COc1cccc(CCC(=O)c2cc3c(N)c(C(=O)Nc4ccccc4)sc3nc2C)c1, the growth was 45.4% (inactive).
CN1CCN(CCCNc2nccc(-c3c(-c4ccc(F)c(O)c4)nc4sccn34)n2)S1(=O)=O was tested, and the growth was 106% (inactive).
In the case of COc1ccccc1Nc1cc(O)c2c(=O)cc(-c3ccccc3)oc2c1, the growth is reported as 57.4% (inactive).
With C[C@@H]1CN(Cc2ccc(/C=C/c3n[nH]c4ccc5nc(-c6cn[nH]c6C(F)(F)F)c6c(c5c34)CCCC6)cc2)C[C@H](C)O1 the growth was 32.4% (inactive).
COc1ccc(-c2ncc(-c3ccccc3)[nH]2)cc1OC was tested, and the growth was 106% (inactive).
In the case of CCOC(=O)c1ccc(Nc2ccnc(SCC(=O)c3ccc(C#N)cc3)n2)cc1, the growth is reported as 73.4% (inactive).
For CCCCCCCCCCCCCCCCCCOc1ccccc1N, the growth was 85.3% (inactive).
With COc1ccc(C2CC(c3cccc(Nc4ccncc4)c3)=NN2c2ccc(Cl)cc2)cc1 (configuration not stated) the growth was 83.8% (inactive).
With O=C(Nc1ccccc1)Oc1ccccc1-c1ccccc1 the growth was 96.5% (inactive).
In the case of Clc1ccc(C2CC(c3cccc(Nc4ccncc4)c3)=NN2c2ccc(Cl)cc2)cc1 (configuration not stated), the growth is reported as 72.3% (inactive).
In the case of Clc1ccc(N2N=C(c3cccc(Nc4ccncc4)c3)CC2c2ccc(Br)cc2)cc1 (configuration not stated), the growth is reported as 77.9% (inactive).
For Fc1ccc(C2CC(c3cccc(Nc4ccncc4)c3)=NN2c2ccccc2)cc1 (configuration not stated), the growth was 90.1% (inactive).
In the case of COc1ccc2c(c1)OC1=C(C(=O)OC1)C2c1cc(OC)c(OC)c(OC)c1 (configuration not stated), the growth is reported as 50.7% (inactive).
In the case of COc1ccncc1C#Cc1cncc(C(=O)Nc2ccc(CN3CCN(C)CC3)c(C(F)(F)F)c2)c1, the growth is reported as 38.4% (inactive).
In the case of Clc1cc(Cl)cc(N2N=C(c3cccc(Nc4ccncc4)c3)CC2c2ccc(Br)cc2)c1 (configuration not stated), the growth is reported as 67.8% (inactive).
For CN1CCN(C(=O)[C@]2(C)CC[C@]3(C)CC[C@]4(C)C(=CC(=O)[C@@H]5[C@@]6(C)CCC(=O)NC(C)(C)[C@@H]6CC[C@]54C)[C@@H]3C2)CC1, the growth was 93.9% (inactive).
With COc1ccc(-c2nc(SCC(C)C)nc(N/N=C(/C)c3ccc(OC)c(OC)c3)c2C#N)cc1 the growth was 89.5% (inactive).
With CC(=O)NCCCS(=O)(=O)O the growth was 98.6% (inactive).
In the case of COc1cc2nc(-c3ccc(C#N)cc3)[nH]c(=O)c2cc1OC, the growth is reported as 98.7% (inactive).
O=C1Nc2c(ccc(Cl)c2Cl)/C1=C/c1ccccn1 was tested, and the growth was 62.3% (inactive).
For CN1CCN(c2ccc(NC3=C(Cl)C(=O)c4ncccc4C3=O)cc2C#N)CC1, the growth was 36.4% (inactive).
COc1ccc(NS(=O)(=O)c2ccc(C)cc2)c([N+](=O)[O-])c1 was tested, and the growth was 101% (inactive).
Cc1ccc(C2CC(c3cccc(Nc4ccncc4)c3)=NN2c2ccccc2)cc1 (configuration not stated) was tested, and the growth was -51.9% (active).
In the case of COc1cc(-c2nc3occn3c2-c2ccnc(NCCNS(=O)(=O)c3ccc(Cl)cc3)n2)ccc1F, the growth is reported as 78.1% (inactive).
With C[C@]12CCc3nc(Nc4cccc(O)c4)sc3C1=CC[C@@H]1[C@@H]2CC[C@]2(C)/C(=N\NC(N)=S)CC[C@@H]12 the growth was 65.9% (inactive).
For CCN(CC)CCCC(C)Nc1cc(-c2cccc(OC(F)(F)F)c2)nc2ccc(N3CCCC3)cc12 (configuration not stated), the growth was 49.9% (inactive).
Nc1nnc2cc(Cl)ccc2n1 was tested, and the growth was 112% (inactive).
For OC1(c2ccc(Cl)c(C(F)(F)F)c2)CCN(CCCC(c2ccc(F)cc2)c2ccc(F)cc2)CC1, the growth was -9.88% (active).
For Clc1ccc(N2N=C(c3cccc(Nc4ccncc4)c3)CC2c2ccccc2)cc1 (configuration not stated), the growth was 82.5% (inactive).
CC1=NNC(=O)C1CCC(=O)N/N=C(\C)c1ccc2ccccc2c1 (configuration not stated) was tested, and the growth was 154% (inactive).
In the case of COc1c(Cl)cc(Cl)c2ccc(C=C3C(=O)N(C)C(=O)N(C)C3=O)nc12, the growth is reported as 101% (inactive).
In the case of Cn1c(COC(=O)NCCN2CCOCC2)nc2c(N3CCOCC3)nc(-c3ccccc3)nc21, the growth is reported as -62.6% (active).
In the case of COc1ccc(C(O)c2cc3c(N)c(C(=O)Nc4ccc(Br)cc4)sc3nc2C)cc1 (configuration not stated), the growth is reported as 32% (inactive).
O=c1[nH]c2c(s1)CCCC2CN1CCCCC1 (configuration not stated) was tested, and the growth was 105% (inactive).
